# Data from PubChem BioAssay AID1347417 (National Center for Advancing Translational Sciences (NCATS), 2020).
# Hit rate of the full screen: of about 120,000 compounds, about 5,300 (4.4%) were called active. Inconclusive results (about 22%) are left out. This is one part of a sample in which actives are shown more often than they occur. Unmarked numbers belong to inactive results. Calls follow the shape of the dose curve; as a rule, active = well fitted inhibition curve with a large enough effect; inconclusive = small, poorly fitted or top-dose-only effect; inactive = no such curve, though single readings can be large or run the other way.
# Test: qHTS Primary assay for Inhibitors of Plasmodium falciparum Dd2 growth in vitro; also: nearly all actives have a fitted effect of over 65% in size
# Conditions: P. falciparum Dd2 growth, SYBR Green, 72 h; series mostly up to 28.9 µM; activity, negative = inhibition: at the top concentration
# Excerpt: Malaria, a parasitic disease spread to humans through the bite of a Plasmodium infected Anopheles mosquito, continues to be a global health burden affecting millions of people, with an estimated 228 million cases and 405,000 deaths in 2018. Concerns about safety and limitations of current antimalarial treatments strongly emphasize the need to develop new therapeutic options. The scarce number of chemotypes and validated drug targets with efficacy against the liver stage, have hindered development of new antimalarials. To address this, a chemoprophylactic drug discovery effort was conducted through a combined phenotypic high-throughput asexual blood stage and liver stage screen, providing a robust foundation to identify liver-stage active lead chemotypes. Compounds were initially screened against Plasmodium falciparum Dd2 strain parasites using a in vitro SYBRGreen-1 based 72 hr proliferation assay to identify novel chemotypes to advance to liver stage assays. NIH/NCATS Early Translation Branch Assay Submitter (PI): Anton Simeonov Ph.D.
# Malaria-vivax Assay Protocol: PROTOCOL TABLE (as described by Inglese et al., 2007) SEQUENCE No. (e.g., 1, 2, 3, etc.); […] (e.g., Cells, Incubation, Reagent, etc.); VALUE; DESCRIPTION SEQUENCE, Parameter, Description 1; Reagent; 3 uL complete malaria growth medium, 1536 TC treated Black clear bottom plate 2; Controls; 23 nL positive control artesunate (300 nM final) to column 1; Neutral control DMSO to columns 2-4 3; Compound; 23 nL of compounds in dose response concentration (29 uM to 0.5 nM final) 4; Reagent; 5 uL malaria infected red blood cells (2.5% hematocrit final, 0.3% parasitemia 5; Time; 72 hours at 37C (5% O2, 5% CO2, 90% N2; 95% Rh) 6; Reagent; 2 uL lysis buffer/SYBRGreen-1, 25 sec shake immediately following dispense 7; Time; ~16 hours at 37C (5% O2, 5% CO2, 90% N2; 95% Rh) 8; Detector; EnVision (PerkinElmer) bottom read at 485/14nm excitation and 535/25 nm emission NOTES (numbers refer to sequence above): 1; Complete Malaria Growth Media: 1X RPMI-1640 w/L-glutamine, 5.5g/L Albumax II, 367 uM Hypoxanthine, 25 mM HEPES, 0.25% Sodium Bicarbonate, 35 uM Gentamicin sulfate 2; Controls were added using the Kalypsis Pintool (Wako USA) equipped with 1536 pinhead 3; Compounds were added in a 7-point, titration with a high final concentration of 29 uM by Pintool from seven inter-plate titrations of library plates and two DMSO control plates at the beginning and end (see Yasgar et al., 2008). 4; Red blood cells infected with Plasmodium falciparum Dd2 parasites were used. 6; Lysis buffer: 20 mM Tris-HCl, 10 mM EDTA, 0.16% Saponin, 1.6% Triton-X, 10X SYBR Green. REFERENCE: Inglese J, Shamu CE, Guy RK. 2007. Reporting data from high-throughput screening of small-molecule libraries. Nat Chem Biol. doi:10.1038/nchembio0807-438 Yasgar A, Shinn P, Jadhav A, Auld D, Michael S, Zheng W, Austin CP, Inglese J, Simeonov A. 2008. Compound Management for Quantitative High-Throughput Screening. J Lab Autom 13:79-89. doi:10.1016/j.jala.2007.12.004
# Potency is read from the fitted curve at half-maximal effect.
Compound,"activity, negative = inhibition",Potency,outcome
N[C@H]1CCN2C(=O)c3cc(-c4ccc(F)cc4F)ccc3NC(=O)[C@H]12,,,inactive [at 44.1 µM]
CN(Cc1nc2ccsc2c(=O)[nH]1)C(=O)C1NCCc2[nH]cnc21 (stereo unspecified),-11.4%,,
Cn1nnnc1SCCCNCc1cccc(OCc2ccc(Cl)cc2)c1,,12.6 µM (active),
O=C(C1CCCO1)N1CCC2(CC1)NCCc1c2[nH]c2ccccc12 (stereo unspecified),-8.14%,,
CC(=O)c1ccc(NC(c2ccc(F)cc2)c2nnc(-c3ccccc3)o2)cc1 (stereo unspecified),3.29%,,
Cc1ccccc1CNC(=O)C1CCCN(C(=O)c2ccccc2)CCC(=O)NCC1 (stereo unspecified),0.165%,,
CN1CC2(CCN(C(=O)c3n[nH]c(=O)c4ccccc34)CC2)CC1C(=O)N1CCOCC1 (stereo unspecified),,,inactive
COc1ccc(-c2noc(CC3CCN(C(=O)Cc4ccc(OC)c(OC)c4)CC3)n2)cc1,,11.2 µM (active),
CCOc1ccc(C(=O)/C=C/c2cn(CC(O)CN3CCCCCC3)c3ccccc23)cc1 (stereo unspecified),,12.6 µM (active),
COc1ccc(CNC(=O)NCC(=O)N2CCCCCCNC(=O)CC2c2ccccc2)cc1 (stereo unspecified),,8.91 µM (active),
COc1ncccc1Nc1ncc(-c2ccccc2)c2c1OCC2,-0.012% [at 44.1 µM],,
CC(=O)NCC(=O)N1Cc2ccccc2CC2(CCCN2Cc2cccnc2)C1 (stereo unspecified),21.7%,,
Cc1nc2c(c(C)nn2-c2ccccc2)c(C)c1CCC(=O)NCCc1ccc(Cl)cc1,22.1%,,
CCOc1cc(C2C(C(=O)Nc3ccc(OC)cc3)=C(C)Nc3nc(SC)nn32)ccc1O (stereo unspecified),7.6%,,
NC(=O)[C@H](CCC(=O)O)NC(=O)[C@@]1(O)C[C@@H](O)[C@H](O)[C@@H](NS(=O)(=O)c2cccc(C(F)(F)F)c2)C1,,,inactive
COc1ccc(-c2nc(S(=O)(=O)c3ccccc3)c(N3CCCCC3)o2)cc1,10%,,
CCC(C)N1CCN(C(=O)CCc2ccc3c(c2)CN(C(=O)C2CC2)CCO3)CC1 (stereo unspecified),-3.36%,,
CC(=O)Nc1cccc(NC(=O)C2CC(=O)N(c3n[nH]c4ccccc34)C2)c1 (stereo unspecified),,,inactive
COc1ccc(C2=NOC3(CCCN([S+](=O)([O-])c4ccccc4)C3)C2)cc1 (stereo unspecified),0.512%,,
Cc1nn2c(c1-c1ccnn1C(C)C)N(C(=O)c1ccc(Oc3ccccc3)cc1)CCC2,,,inactive
Cc1noc2c(N3CC[S+](=O)([O-])CC3)cc(-c3ccc(Cl)cc3)nc12,,,inactive [at 44.1 µM]
Cc1ccc(CN2CCCOCCNC(=O)CC2)o1,52.5%,,
CCOc1ccccc1NC(=O)Cn1nnc(C(=O)Nc2ccc(C)c(C)c2)c1N,-8.19%,,
O=C1Cc2c(-c3ccc(CO)cc3)n[nH]c2CN1CC1CCOCC1,6.98% [at 44.1 µM],,
Cn1nnnc1SCCCNCc1ccc(Cl)cc1,-18.1%,,
COc1ccc(CN2CCOc3nc(-c4cc(F)cc(OC)c4)ncc3C2=O)cc1,,,inactive

Compound,"activity, negative = inhibition",Potency,outcome
CC(=O)N1CCN(Cc2cc(F)ccc2Cl)CC(O)C1 (stereo unspecified),19.5%,,
O=C1NCc2ccccc2CC12CCCN(Cc1ccc(F)cc1O)C2 (stereo unspecified),,4.47 µM (active),
O=C(Cn1nc2c(cc1=O)CCCC2)NC1CCN(C(=O)c2cc3ccccc3[nH]2)CC1,-22.6%,,
C=CCNC(=O)N1CCC(C2CCN(Cc3cccc(F)c3F)CC2)C1 (stereo unspecified),,,inactive
Oc1ccccc1CN1CCC(O)(c2csc(CN3CCN(c4ccccn4)CC3)n2)CC1,,7.94 µM (active),
Cc1nc2c(c(-c3ccc(O)cc3)n1)CN(C(=O)c1ccccc1C)CCC2,-25%,,
CCN(CCCNC(=O)c1nnn2cc(-c3ccccc3)[nH]c(=O)c12)c1ccccc1,,8.91 µM (active),
CCC[S+](=O)([O-])NC1CCN(C(=O)N2CC3CC(C2)[C@H]2CCCC(=O)N2C3)CC1 (stereo partly specified),-12.6%,,
O=C(N1CCCCCC1CN1CCOCC1)C1(c2ccccc2)CC1 (stereo unspecified),,10 µM (active),
COc1ccc(Nc2ncc3c(n2)CCN(C(=O)OC(C)(C)C)C3)cc1,,5.62 µM (active),
CCn1cc(C(=O)N2CCN(c3cc(Cl)ccc3C)CC2)c(=O)c2cc(S(=O)(=O)N3CCCC3)ccc21,1.19%,,
O=C(c1ccccc1)N1Cc2ccccc2CC2(CCCN2CC2CCNC2)C1 (stereo unspecified),-21.9%,,
O=C(c1cccc(-n2cnnc2)c1)N(Cc1ccsc1)CC1CCCO1 (stereo unspecified),-11.7%,,
CO[C@H]1C(=O)N(C2CCN(C(=O)c3ccncc3)CC2)[C@H]1c1ccncc1,,,inactive
C=CCNC(=O)c1cn2c(n1)CN([S+](C)(=O)[O-])CC2,51.3% [at 44.1 µM],,
COC[C@@H]1CN(C(=O)c2cc(C)oc2C)C[C@H]1c1nc(C2CC2)no1,-24.6%,,
CN1c2cc(C(=O)Nc3ccc(Cl)cc3)ccc2C(=O)N2CCCCCC21 (stereo unspecified),,,inactive
Cc1cn2nc(C(=O)N3CCC(NC(=O)c4ccc(C#N)cc4)CC3)cc2c(=O)[nH]1,-37.5%,,
CN(C)C[C@@H]1CN(C)C[C@H]1NS(=O)(=O)c1cccc(C(F)(F)F)c1,,3.55 µM (active),
COc1ccc(NC(=O)c2ccc3nc(C(C)C)oc3c2)cc1OC,14.6%,,
CCCNC(=O)CCC1CCN(C(=O)c2ccc(C)cc2)CC1,-8.5%,,
Cc1cc(C)cc(C(=O)Nc2ccc3c(N4CCCC4)ncnc3c2)c1,,0.708 µM (active),
CN(C)c1ccc2ncc(Nc3ccccc3F)n2n1,-14.7% [at 44.1 µM],,
COCCNC(=O)c1ccc(OC2CCN(C/C=C/c3ccco3)CC2)c(Cl)c1,-29.3%,,
Cc1ccc(S(=O)(=O)Nc2nc3c(s2)C[C@@H]2[C@](C)(CO)[C@H](O)CC[C@@]2(C)[C@@H]3CC(=O)O)cc1,,,inactive
